Laboratory results taken from PubChem BioAssay (Tox21).
Where “and” joins values, the source holds several entries; their conditions need not be identical. Equal values may be shown once. Records with an inconclusive call do not appear. Where a call stands in place of a potency, no number is given. A structure can be active in one record and inactive in another. Calls of active or inactive are those of the source. The call rests on the fitted dose curve.

Assay: Nuclear factor erythroid 2-related factor 2/antioxidant responsive element (Nrf2/ARE) small molecule agonists: luciferase reporter gene qHTS assay in human keratinocytes (AID 1919969); further: nearly all actives have a fitted effect of over 35% in size
Potency means the concentration at half of the fitted maximal effect.

OCc1ccco1
Potency: inactive

C=CC(=O)NC(C)(C)CC(C)=O
Potency: inactive

ClC(Cl)(Cl)c1ccccc1
Potency: inactive

CC1(C)CC(=O)CC(C)(C)N1[O]
Potency: inactive

C=C(C)[C@@H]1CC=C(C=O)CC1
Potency: inactive

CC(C)(N)Cc1ccccc1Cl
Potency: inactive

COC(=O)NC(=S)Nc1ccccc1NC(=S)NC(=O)OC
Potency: inactive

CC[N+](=O)[O-]
Potency: inactive

CCCCOCCOC(C)=O
Potency: inactive

C[C@]12CC[C@H](O)CC1=CC[C@@H]1[C@@H]2CC[C@]2(C)C(=O)CC[C@@H]12
Potency: inactive

CC(C=O)Cc1ccc2c(c1)OCO2 (configuration not stated)
Potency: inactive

COC(C)(C)CCCC(C)C/C=C/C(C)=C/C(=O)OC(C)C (configuration not stated)
Potency: 47.8 µM (active)

Nc1ccc(-c2ccc(N)cc2)cc1
Potency: inactive

O=C(Cc1ccccc1)c1ccccc1
Potency: inactive

COc1ccc(C=O)cc1OC
Potency: 69.3 µM (active) and inactive

Cc1ccccc1CCl
Potency: inactive

Nc1ccc(N=Nc2ccc(-c3ccc(N=Nc4c(S(=O)(=O)O)cc5cc(S(=O)(=O)O)c(N=Nc6ccccc6)c(O)c5c4N)cc3)cc2)c(N)c1
Potency: inactive

CN(C)C(=O)Nc1cccc(C(F)(F)F)c1
Potency: inactive

[CH3][Sn]([CH3])([Cl])[Cl]
Potency: 55.4 µM (active) and inactive

Nc1ccc(Cl)cc1N
Potency: 31.9 µM (active) and 19.3 µM (active)

C1CN2CCN1CC2
Potency: inactive

OCC(O)CO
Potency: inactive

CN(C)P(=O)(N(C)C)N(C)C
Potency: inactive

O=C1C2CC=CCC2C(=O)N1SC(Cl)(Cl)Cl (configuration not stated)
Potency: 54.3 µM (active) and 7.57 µM (active)

CCCCCCOC(=O)c1ccccc1C(=O)OCCCCCC
Potency: inactive

CCCCCCCC[N+](C)(CCCCCCCC)CCCCCCCC
Potency: inactive

Nc1ccccc1C(=O)OCCc1ccccc1
Potency: 488 nM (active) and inactive

CCCC(C)(COC(N)=O)COC(N)=O
Potency: inactive

Oc1ccc(Cl)cc1Cc1ccccc1
Potency: 22 µM (active) and inactive

O=C1C2(Cl)C3(Cl)C4(Cl)C(Cl)(Cl)C5(Cl)C3(Cl)C1(Cl)C5(Cl)C24Cl (configuration not stated)
Potency: inactive

COP(=O)(OC)OC
Potency: 61.6 µM (active) and inactive

Cc1ccc2cc(C)ccc2c1
Potency: inactive

COCCl
Potency: inactive

O=P(O)(Oc1ccccc1)Oc1ccccc1
Potency: inactive

Cc1cccc([N+](=O)[O-])c1
Potency: inactive

CCCCCCCCCCCCCCCCn1cc[n+](C)c1
Potency: inactive

CCCCCCCCCC(CC)c1ccc(S(=O)(=O)O)cc1 (configuration not stated)
Potency: inactive and 21.7 µM (active)

OCC1CO1 (configuration not stated)
Potency: inactive

c1cc2c(c(N3CCNCC3)c1)OCCO2
Potency: inactive

Oc1c(Cl)c(Cl)c(Cl)c(Cl)c1Cl
Potency: inactive

COc1cc(OC)nc(Oc2cccc(Oc3nc(OC)cc(OC)n3)c2C(=O)O)n1
Potency: inactive

Cc1coc2c1CCC(C)C2 (configuration not stated)
Potency: inactive

COP(N)(=O)SC (configuration not stated)
Potency: inactive

CCOC(=O)Nc1cccc(OC(=O)Nc2ccccc2)c1
Potency: inactive

CCC1(c2ccccc2)CCC(=O)NC1=O (configuration not stated)
Potency: inactive

CCSC(=O)N1CCCCCC1
Potency: 37.5 µM (active) and inactive

O=C(CCl)c1ccccc1
Potency: 62 µM (active) and 54.5 µM (active)

CC(C)(C)CC(C)(C)c1ccc(O)cc1
Potency: inactive

O=Cc1ccccc1
Potency: inactive

CNC(=O)O/N=C/C(C)(C)S(C)(=O)=O
Potency: inactive

Oc1cc(Cl)ccc1Oc1ccc(Cl)cc1Cl
Potency: inactive

CCN(CC)CCN1C(=O)CN=C(c2ccccc2F)c2cc(Cl)ccc21
Potency: inactive

CCCCCCCCCCCCCCn1cc[n+](C)c1
Potency: inactive

Cn1cc[n+](C)c1 (tested in a mixture with another compound)
Potency: inactive

CCc1cccc(CC)c1N(COC)C(=O)CCl
Potency: 47 µM (active) and 54.5 µM (active)

O=[N+]([O-])CCO
Potency: inactive

CCOCN(C(=O)CCl)c1c(C)cccc1CC
Potency: 25.8 µM (active) and 68.6 µM (active)
